# For some assays here: Potency and affinity values are given separately.
# Key:
# Parameters in all cases: scale not given: direction of the effect not stated beside the values
# [1] = molecular target: Protein translocase subunit SecA (Escherichia coli (strain K12)) (UniProt P10408); assay: Assay to Identify E. coli SecA ATPase Inhibitors; type: functional; conditions: 30 µM
# [2] = molecular target: T1, Ubiquitin-activating enzyme e1, putative (Leishmania donovani (strain BPK282A1)) (UniProt E9BSI1); assay: Leishmania donovani Ubiquitin Activating Enzyme (LdE1); type: functional; conditions: 30 µM
# T1 sequence (whole entry): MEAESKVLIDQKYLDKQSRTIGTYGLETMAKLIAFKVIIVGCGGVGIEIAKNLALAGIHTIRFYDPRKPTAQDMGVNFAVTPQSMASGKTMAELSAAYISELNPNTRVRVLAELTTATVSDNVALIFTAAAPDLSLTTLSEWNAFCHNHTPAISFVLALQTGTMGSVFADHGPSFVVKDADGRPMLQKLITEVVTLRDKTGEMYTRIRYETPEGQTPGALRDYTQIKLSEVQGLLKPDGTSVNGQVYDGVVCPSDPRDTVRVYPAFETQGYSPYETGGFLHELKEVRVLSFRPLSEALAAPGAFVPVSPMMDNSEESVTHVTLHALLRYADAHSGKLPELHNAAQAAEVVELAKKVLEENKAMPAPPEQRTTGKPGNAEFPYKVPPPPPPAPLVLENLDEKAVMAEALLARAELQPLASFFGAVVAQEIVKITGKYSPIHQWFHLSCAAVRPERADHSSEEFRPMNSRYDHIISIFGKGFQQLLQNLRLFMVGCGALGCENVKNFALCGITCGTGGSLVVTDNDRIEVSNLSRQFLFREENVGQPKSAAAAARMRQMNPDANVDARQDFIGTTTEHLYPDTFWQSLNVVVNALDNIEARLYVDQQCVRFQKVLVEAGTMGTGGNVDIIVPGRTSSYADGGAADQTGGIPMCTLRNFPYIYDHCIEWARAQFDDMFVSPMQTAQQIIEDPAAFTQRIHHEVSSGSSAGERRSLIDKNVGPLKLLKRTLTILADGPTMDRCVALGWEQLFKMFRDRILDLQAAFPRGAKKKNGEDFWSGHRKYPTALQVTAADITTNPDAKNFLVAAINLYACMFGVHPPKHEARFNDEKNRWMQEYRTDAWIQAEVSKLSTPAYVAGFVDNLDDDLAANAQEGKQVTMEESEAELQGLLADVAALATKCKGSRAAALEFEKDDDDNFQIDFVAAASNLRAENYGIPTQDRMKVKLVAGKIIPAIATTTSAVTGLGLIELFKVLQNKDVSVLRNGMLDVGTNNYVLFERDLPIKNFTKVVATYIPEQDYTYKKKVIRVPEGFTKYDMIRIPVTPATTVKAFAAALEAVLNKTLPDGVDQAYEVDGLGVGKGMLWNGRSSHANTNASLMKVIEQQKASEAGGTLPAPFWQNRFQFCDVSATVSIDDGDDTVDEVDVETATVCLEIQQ
# [3] = molecular target: AMP-activated protein kinase, AMPK (Homo sapiens) (UniProt P54646+O43741+P54619+Q9UGJ0+Q9Y478+Q13131+Q9UGI9); assay: AMP-dependent Kinase enzyme assay. An in vitro enzyme assay that detects ADP turnover that is directly proportional to AMPK activity. This uses naive AMPK that is activated during the assay with MK-8722; type: functional; conditions: 30 µM
# [4] = molecular target: Sialic acid-binding Ig-like lectin 9 (Homo sapiens) (UniProt Q9Y336); assay: Hs-Siglec9 ALPHAscreen SOP 20170721; conditions: 10 µM
# Trypanosoma cruzi = assay: Trypanosoma cruzi phosphomannomutase and mannose-1-phosphate guanylyltransferase assay; type: functional; conditions: 10 µM
# [5] = molecular target: T2, Arginase-2, mitochondrial (Homo sapiens) (UniProt P78540); assay: in vitro enzyme assay to detect the production of urea directly proportional to the activity of Arginase II; type: functional; conditions: 33.3 µM; further: in the data most compounds retested in dose-response had high values
# T2 sequence (whole entry): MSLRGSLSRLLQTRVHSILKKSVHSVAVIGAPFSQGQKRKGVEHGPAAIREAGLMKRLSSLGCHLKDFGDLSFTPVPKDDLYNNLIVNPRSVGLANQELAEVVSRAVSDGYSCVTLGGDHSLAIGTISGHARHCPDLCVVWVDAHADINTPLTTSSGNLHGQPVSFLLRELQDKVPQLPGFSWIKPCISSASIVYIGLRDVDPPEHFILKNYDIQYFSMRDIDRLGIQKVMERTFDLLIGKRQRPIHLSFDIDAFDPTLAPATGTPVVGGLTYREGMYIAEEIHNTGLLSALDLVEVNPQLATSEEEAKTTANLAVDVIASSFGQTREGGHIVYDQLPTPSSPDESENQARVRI
# [6] = molecular target: T3, Proteasome subunit beta (Trypanosoma cruzi) (UniProt O96673); assay: Trypanosoma cruzi proteasome chymotrypsin-like activity (TcProtChymo) assay.; further: in the data most compounds retested in dose-response had high values; type: functional; conditions: 9.37 µM
# T3 sequence (whole entry): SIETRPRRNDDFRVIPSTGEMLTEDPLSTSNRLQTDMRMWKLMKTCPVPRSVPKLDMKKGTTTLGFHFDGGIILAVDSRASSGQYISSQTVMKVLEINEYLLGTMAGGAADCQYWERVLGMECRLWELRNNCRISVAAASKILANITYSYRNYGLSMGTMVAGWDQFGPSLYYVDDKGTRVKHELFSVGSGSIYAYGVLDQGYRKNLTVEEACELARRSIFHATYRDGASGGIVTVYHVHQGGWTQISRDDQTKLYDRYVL
# Homo sapiens = organism: Homo sapiens; assay: To identify inhibition of the IFN signalling (Jak-Stat) pathway via expression of an eGFP reporter gene under the control of an IFN-stimulated response element (ISRE) containing MxA promoter.; type: functional; conditions: 30 µM
# [7] = molecular target: T4, Tyrosyl-tRNA synthetase, putative (Trypanosoma cruzi (strain CL Brener)) (UniProt Q4DSP6); assay: Trypanosoma cruzi tyrosyl tRNA synthetase (TcYRS) _High Tyrosine SOP; type: functional; conditions: 30 µM; further: in the data most compounds retested in dose-response had high values
# T4 sequence (whole entry): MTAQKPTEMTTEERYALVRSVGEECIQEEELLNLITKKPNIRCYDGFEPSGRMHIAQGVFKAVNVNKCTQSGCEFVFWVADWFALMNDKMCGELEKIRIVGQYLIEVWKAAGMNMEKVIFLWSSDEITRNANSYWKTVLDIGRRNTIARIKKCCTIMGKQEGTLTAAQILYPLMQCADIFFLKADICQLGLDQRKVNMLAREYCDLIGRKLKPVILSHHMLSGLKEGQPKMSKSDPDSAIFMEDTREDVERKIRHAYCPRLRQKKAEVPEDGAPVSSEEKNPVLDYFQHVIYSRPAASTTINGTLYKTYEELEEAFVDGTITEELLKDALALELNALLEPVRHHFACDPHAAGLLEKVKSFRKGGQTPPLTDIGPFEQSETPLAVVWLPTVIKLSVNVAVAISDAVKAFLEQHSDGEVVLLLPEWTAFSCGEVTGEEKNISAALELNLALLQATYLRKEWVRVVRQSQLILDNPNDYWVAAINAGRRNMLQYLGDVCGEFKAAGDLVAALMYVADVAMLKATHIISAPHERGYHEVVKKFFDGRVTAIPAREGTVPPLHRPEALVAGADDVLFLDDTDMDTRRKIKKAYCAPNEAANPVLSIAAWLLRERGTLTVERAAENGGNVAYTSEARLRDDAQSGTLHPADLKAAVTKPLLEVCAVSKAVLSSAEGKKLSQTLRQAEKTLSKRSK
# [8] = molecular target: T4, Tyrosyl-tRNA synthetase, putative (Trypanosoma cruzi (strain CL Brener)); assay: Trypanosoma cruzi tyrosyl tRNA synthetase (TcYRS) SOP; type: functional; conditions: 30 µM
# [9] = molecular target: Chromo domain-containing protein 1 (Saccharomyces cerevisiae (strain ATCC 204508 / S288c) (Baker's yeast)) (UniProt P32657); assay: ScCHD-1 Enzyme Inhibition Assay; type: functional; conditions: 30 µM; further: in the data most compounds retested in dose-response had high values
# Sequence of Chromo domain-containing protein 1 (Saccharomyces cerevisiae (strain ATCC 204508 / S288c) (Baker's yeast)) (P32657 whole entry, the tested form may be a part): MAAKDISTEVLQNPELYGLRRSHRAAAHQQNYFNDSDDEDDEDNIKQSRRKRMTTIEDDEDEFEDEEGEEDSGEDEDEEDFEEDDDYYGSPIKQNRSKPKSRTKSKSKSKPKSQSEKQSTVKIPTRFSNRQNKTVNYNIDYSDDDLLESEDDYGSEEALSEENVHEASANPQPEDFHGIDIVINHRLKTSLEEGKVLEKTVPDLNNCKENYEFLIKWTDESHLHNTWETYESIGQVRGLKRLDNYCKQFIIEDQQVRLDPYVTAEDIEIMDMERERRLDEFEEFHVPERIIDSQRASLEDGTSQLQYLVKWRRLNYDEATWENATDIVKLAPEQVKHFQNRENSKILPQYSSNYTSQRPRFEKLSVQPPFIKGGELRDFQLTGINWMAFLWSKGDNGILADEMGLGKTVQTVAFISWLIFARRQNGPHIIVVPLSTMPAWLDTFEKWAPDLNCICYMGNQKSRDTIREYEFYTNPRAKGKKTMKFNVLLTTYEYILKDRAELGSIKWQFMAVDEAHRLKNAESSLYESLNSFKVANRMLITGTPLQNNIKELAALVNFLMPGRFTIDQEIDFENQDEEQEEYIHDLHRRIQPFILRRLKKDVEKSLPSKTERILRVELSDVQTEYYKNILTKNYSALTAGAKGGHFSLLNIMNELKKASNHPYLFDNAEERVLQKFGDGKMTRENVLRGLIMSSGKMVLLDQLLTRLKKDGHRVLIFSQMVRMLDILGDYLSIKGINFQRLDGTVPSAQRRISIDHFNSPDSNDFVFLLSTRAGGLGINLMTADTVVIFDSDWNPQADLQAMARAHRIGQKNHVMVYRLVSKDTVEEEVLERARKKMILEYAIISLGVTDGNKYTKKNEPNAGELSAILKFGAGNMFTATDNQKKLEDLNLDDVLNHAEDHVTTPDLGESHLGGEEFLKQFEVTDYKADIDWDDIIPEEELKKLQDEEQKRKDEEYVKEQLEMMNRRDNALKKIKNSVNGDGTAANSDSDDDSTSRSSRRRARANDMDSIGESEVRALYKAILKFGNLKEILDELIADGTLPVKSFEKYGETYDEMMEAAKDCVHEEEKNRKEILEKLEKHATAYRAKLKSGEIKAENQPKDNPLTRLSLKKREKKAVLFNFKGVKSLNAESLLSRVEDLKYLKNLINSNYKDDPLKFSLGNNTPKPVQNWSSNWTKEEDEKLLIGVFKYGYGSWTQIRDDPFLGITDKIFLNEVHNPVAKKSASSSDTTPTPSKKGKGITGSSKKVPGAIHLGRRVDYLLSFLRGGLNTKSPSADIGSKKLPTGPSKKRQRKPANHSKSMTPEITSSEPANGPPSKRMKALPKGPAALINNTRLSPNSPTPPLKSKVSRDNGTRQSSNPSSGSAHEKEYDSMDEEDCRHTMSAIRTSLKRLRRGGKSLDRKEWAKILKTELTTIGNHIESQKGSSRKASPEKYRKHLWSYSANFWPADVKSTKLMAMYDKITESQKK
# Sequence of Sialic acid-binding Ig-like lectin 9 (Homo sapiens) (Q9Y336 whole entry): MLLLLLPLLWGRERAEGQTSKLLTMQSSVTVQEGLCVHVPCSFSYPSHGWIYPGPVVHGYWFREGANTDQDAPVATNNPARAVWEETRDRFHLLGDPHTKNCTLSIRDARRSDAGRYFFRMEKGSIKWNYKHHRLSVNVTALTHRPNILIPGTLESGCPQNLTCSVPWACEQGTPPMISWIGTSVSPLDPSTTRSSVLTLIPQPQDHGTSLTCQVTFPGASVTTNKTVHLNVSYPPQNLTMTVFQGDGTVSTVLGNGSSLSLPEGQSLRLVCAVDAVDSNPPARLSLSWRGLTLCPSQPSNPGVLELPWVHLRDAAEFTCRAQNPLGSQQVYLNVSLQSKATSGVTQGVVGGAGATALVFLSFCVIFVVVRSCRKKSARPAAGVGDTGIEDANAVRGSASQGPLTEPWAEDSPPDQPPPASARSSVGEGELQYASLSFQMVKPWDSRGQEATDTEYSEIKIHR
# Sequence of Protein translocase subunit SecA (Escherichia coli (strain K12)) (P10408 whole entry): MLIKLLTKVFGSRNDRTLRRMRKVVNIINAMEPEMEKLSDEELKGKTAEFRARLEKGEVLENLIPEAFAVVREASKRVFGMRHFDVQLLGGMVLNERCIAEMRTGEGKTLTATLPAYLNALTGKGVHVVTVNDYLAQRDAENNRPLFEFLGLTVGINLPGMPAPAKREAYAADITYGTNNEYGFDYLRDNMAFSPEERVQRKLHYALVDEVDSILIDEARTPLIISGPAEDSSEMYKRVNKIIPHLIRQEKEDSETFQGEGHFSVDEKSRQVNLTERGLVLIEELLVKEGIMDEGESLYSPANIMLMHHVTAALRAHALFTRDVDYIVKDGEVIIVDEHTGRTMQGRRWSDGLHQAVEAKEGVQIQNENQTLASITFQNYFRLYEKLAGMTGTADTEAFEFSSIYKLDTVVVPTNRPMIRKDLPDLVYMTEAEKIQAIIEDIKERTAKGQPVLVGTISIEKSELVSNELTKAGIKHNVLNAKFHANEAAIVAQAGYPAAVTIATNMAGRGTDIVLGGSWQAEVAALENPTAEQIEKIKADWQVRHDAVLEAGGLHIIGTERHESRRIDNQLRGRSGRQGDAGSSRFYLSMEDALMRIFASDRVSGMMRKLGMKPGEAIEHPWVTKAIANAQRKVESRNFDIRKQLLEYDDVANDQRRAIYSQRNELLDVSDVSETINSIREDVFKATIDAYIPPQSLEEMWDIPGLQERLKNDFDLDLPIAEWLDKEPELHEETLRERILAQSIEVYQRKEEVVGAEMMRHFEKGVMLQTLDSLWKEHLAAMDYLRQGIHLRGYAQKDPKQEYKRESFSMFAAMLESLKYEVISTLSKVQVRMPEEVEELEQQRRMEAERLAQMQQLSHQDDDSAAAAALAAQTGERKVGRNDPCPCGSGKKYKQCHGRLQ
SMILES,Percent Effect [1],Percent Effect [2],Percent Effect [3],Percent Effect [4],Percent Effect (Trypanosoma cruzi),Percent Effect [5],Percent Effect [6],Percent Effect (Homo sapiens),Percent Effect [7],Percent Effect [8],Percent Effect [9]
Cn1ncc2c1C(COCC1CC1)CN(Cc1ccoc1)C2 (configuration not stated),-1.65%,18.9%,1.61%,-6.93%,2.83%,9.87%,23.8%,27.7%,5.41%,20.5%,2.77%
CCOc1ccc(C#N)cc1NCC(=O)Nc1cc(F)ccc1F,-4.77%,-12.7%,-7.04%,-0.166%,4.63%,-29.7%,3.19%,-7.08%,7.39%,24.1%,18.3%
CC(C)CN1CCCn2nc(CNC(=O)CCCc3cn[nH]c3)cc2C1,-4.55%,2.67%,1.75%,9.18%,6.91%,-0.521%,10.8%,0.658%,6.01%,11.1%,-7.73%
CCCn1nc2c(cc1=O)CN(CCCN1CCCC1=O)CC2,-3.62%,-2.7%,-101%,1.97%,-2.55%,-1.6%,29.6%,17.5%,4.43%,-1.24%,-3.69%
COc1ccc(-c2nc(CN3CC(n4cc(C)cn4)C3)no2)cc1,-4.92%,10.4%,-1.25%,16.8%,4.03%,88.3%,12%,12.7%,6.45%,21%,-9.02%
CN(C)CCN(Cc1ccc(Cl)cc1)C(=O)c1cc[nH]n1,-2.91%,20.8%,3.16%,18.6%,2.23%,3.53%,17.9%,3.16%,7.37%,17.9%,-5.67%
CC(C)c1nc(C2CCCN2Cc2ccno2)no1 (configuration not stated),-2.76%,-2.6%,-0.797%,8.93%,-2.81%,2.13%,-1.52%,14.5%,2.91%,-2.44%,4.2%
CCn1cc(CN2CCCn3nc(CCC(=O)NCCO)cc3C2)cn1,-3.01%,5.2%,13.5%,4.51%,-5.41%,0%,19.8%,-0.55%,4.3%,8.64%,0.629%
COCCC(=O)N1CC[C@@H]2O[C@@H](C)C[C@H]2C1,-6.08%,8%,0.716%,0.473%,2.36%,-3.96%,6.61%,15.7%,6.38%,11.5%,-7.49%
c1cc(CNCC2CNc3ccnn3C2)cc(N2CCCCC2)n1 (configuration not stated),-3.28%,19%,-11.8%,-8.9%,13%,-2.8%,27.1%,1.88%,13.5%,22.8%,-27.6%
O=C(NCC1CCOC1)c1csc(-c2ccco2)n1 (configuration not stated),-2.71%,13%,-3.93%,-0.826%,5.24%,-1.07%,13.8%,13.5%,7.77%,21.9%,-8.51%
CCC1=N[C@@]2(CC[C@@H]3CN(S(=O)(=O)CC(C)C)C[C@@H]32)C(=O)N1C,-0.279%,10.4%,4.02%,2.43%,-3.25%,7.1%,13.2%,-9.27%,5.29%,16.7%,-9.12%
O=C1CC[C@H]2[C@H](CCN2C(=O)C2CCOCC2)N1Cc1ccncc1,-2.75%,22.7%,-7.93%,0.426%,2.95%,-3.35%,17.7%,-2.05%,6.35%,15.4%,-9.4%
O=C(CCc1cc2n(n1)CCCN(Cc1ccccc1F)C2)NC1CC1,-3.75%,1.39%,1.32%,0.0735%,6.71%,-2.21%,10.2%,-26.8%,2.1%,5.13%,-4.12%
CN(Cc1cnn(C)c1)C(=O)NC1CCN(c2ncccn2)CC1,-7.21%,13%,1.2%,-4.13%,-10.7%,-0.356%,6.25%,25.2%,1.94%,2.44%,-8.45%
O=C(c1cccc(CNCC2CNc3ccnn3C2)c1)N1CCCC1 (configuration not stated),-3.44%,8.86%,-18.1%,-4.78%,4.41%,-4.09%,18.4%,6.92%,8.33%,10.1%,-18.2%
CCC(C)(NCC(=O)Nc1ccccc1)c1nc(C)cs1 (configuration not stated),-2.41%,2.7%,-4.26%,30.5%,2.05%,18.6%,-0.772%,-24.9%,1.07%,6.17%,2.11%
O=C(NCc1ccccn1)[C@@H]1COC[C@H]2CN(C3CCOCC3)C[C@H]21,4.15%,8.11%,9.79%,-14%,-7.33%,4.78%,12.7%,11.2%,5.41%,10.3%,-2.43%
CC(c1ccc(F)c(F)c1)N1CCN(Cc2nccn2C)CC1 (configuration not stated),0.457%,20.8%,-8.62%,5.23%,-7.68%,5.69%,8.62%,40.9%,-5.83%,-2.44%,-9.27%
CCc1nc2n(n1)CC(NCc1noc(-c3ccccc3)n1)CC2 (configuration not stated),-5.91%,5.26%,-5.76%,10.4%,9.06%,2.52%,-2.28%,-13.2%,3.45%,16.1%,-6.43%
CN(C)C(=O)C1CN(Cc2cscn2)CCN(S(C)(=O)=O)C1 (configuration not stated),-11.5%,17.6%,-0.331%,3.06%,1.98%,-1.16%,6.55%,2.48%,7.53%,19.5%,-22.4%
Cc1nc(C2CCCN(C(=O)c3ccc(Cn4cccn4)o3)C2)no1 (configuration not stated),0.739%,-5.2%,2.21%,1.09%,-2.43%,5.34%,-4.9%,10.9%,3.88%,0%,0.66%

# From ChEMBL document CHEMBL3988442, “University of Dundee, Small-Polar-MMV Screening Library” (2021)
